# In PubChem BioAssay (Tox21):
# A number with no mark means an inactive call. Results filed as inconclusive are left out. Entries that show only a call come without a potency. Active and inactive are the calls of the source. Unless noted, the call rests on the fitted dose curve; in most records, active means well fitted curve in the direction sought with a large enough effect in the repeat runs; inconclusive means weak or mixed curves; inactive means no such curve, though single readings can be large; an effect the other way counts as inactive or inconclusive.
# What was measured:
# [1] = qHTS assay to identify small molecule antagonists of the estrogen related receptor (ERR) signaling pathway from Tox21 library - cell viability counter screen (AID 1224834); settings: ERR reporter cells viability, CellTiter-Fluor, 17.5 h; series mostly up to 92.4 µM; further: nearly all actives have a fitted effect of over 30% in size
# In short: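 ERR cells, 2,000/well; 6 h settle at 37 C/5% CO2; pin-tool compound transfer in DMSO; 17.5 h at 37 C; CellTiter-Fluor, 30 min; fluorescence intensity.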
# [2] = target: Luciferin 4-monooxygenase (Photinus pyralis) (UniProt P08659); experiment: qHTS assay to identify small molecule inhibitors of firefly luciferase (AID 1224835); further: nearly all actives have a fitted effect of over 25% in size; settings: purified P. pyralis luciferase, luminescence inhibition; series mostly up to 115 µM
# In short: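 Quantitative HTS format; KM concentrations of both substrates. Purified P. pyralis FLuc activity quantified from luminescence images.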
# [3] = qHTS assay to identify small molecule agonists of the constitutive androstane receptor (CAR) signaling pathway - cell viability counter screen (AID 1224836); settings: HepG2-CYP2B6-hCAR viability, CellTiter-Fluor, 23 h, PK11195 added to every well; series mostly up to 92.4 µM; further: nearly all actives have a fitted effect of over 45% in size
# In short: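 HepG2 cells stably carrying hCAR and a CYP2B6-2.2kb reporter; 15-concentration compounds plus PK11195 (final 0.75 uM), 23 hr at 37 C/5% CO2. Viability read by CellTiter-Fluor fluorescence.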
# [4] = qHTS assay to identify small molecule antagonists of the constitutive androstane receptor (CAR) signaling pathway - cell viability counter screen (AID 1224837); settings: HepG2-CYP2B6-hCAR viability, CellTiter-Fluor, 23 h, co-treated with 50 nM CITCO; series mostly up to 92.4 µM; further: nearly all actives have a fitted effect of over 45% in size
# In short: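 Viability was measured with CellTiter-Fluor in a HepG2 line carrying stably transfected hCAR and a CYP2B6-2.2kb construct. Cells were exposed for 23 hr at 37 C to 15 compound concentrations with 50 nM CITCO as agonist.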
# [5] = qHTS assay to identify small molecule antagonists of the estrogen related receptor signaling pathway with the pleiotropic PPARgamma coactivator (PGC) from Tox21 10K library - cell viability counter screen (AID 1224840; active means well fitted cell-killing curve with a large enough effect in the repeat runs, not every such curve was filed as active; further: nearly all actives have a fitted effect of over 40% in size); settings: PGC/ERR reporter cells viability, CellTiter-Fluor, 17.5 h; series mostly up to 92.4 µM
# In short: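 Multiplexed viability counter screen in the PGC/ERR cell line: cells treated with DMSO-dissolved compounds for 17.5 hours at 37 C, then viability measured as CellTiter-Fluor fluorescence.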
# [6] = target: Thyrotropin receptor (Homo sapiens) (UniProt P16473); experiment: qHTS assay to identify small molecule agonists of the thyroid stimulating hormone receptor (TSHR) signaling pathway (AID 1224843; calls by dose curve; further: nearly all actives have a fitted effect of over 45% in size); settings: TSHR-HEK293 cells, cAMP HTRF, agonist mode, 30 min; series mostly up to 92.4 µM
# In short: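 Using 15 concentrations per compound in triplicate, cAMP production was monitored in TSHR-HEK293 cells after 30 min compound incubation at RT; HTRF reagents followed, with fluorescence intensity recorded after 1 h.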
# [7] = qHTS assay to identify small molecule agonists of the hypoxia (HIF-1) signaling pathway - cell viability counter screen (AID 1224844; calls by dose curve; further: nearly all actives have a fitted effect of over 50% in size); settings: HRE-bla ME-180 viability, CellTiter-Glo luminescence, 17 h; series mostly up to 76.8 µM
# In short: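 Cytotoxicity was measured in parallel with the HRE-driven beta-lactamase readout: after 17 hrs of compound exposure at 37C, HRE-bla ME-180 cells received CellTiter-Glo and luminescence was recorded 30 min later.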
# [8] = qHTS assay to identify small molecule agonists of H2AX (AID 1224845; active means well fitted activation curve with a large enough effect in the signal ratio in the repeat runs, not every such curve was filed as active; the % refers to the signal ratio); settings: CHO-K1 phospho-H2AX Ser139 HTRF, 3 h; series mostly up to 154 µM
# In short: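 Wild-type CHO-K1 cells plated overnight, then exposed 3 hr at 37C to compounds at 15 concentrations (0.76% DMSO). Lysed, then HTRF anti-pH2AX(S139)-cryptate/anti-H2AX-d2 detection after 24 hr at room temperature; emissions 665 and 620 nm.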
# [9] = qHTS assay to identify small molecule agonists of the hypoxia (HIF-1) signaling pathway (AID 1224846; active means well fitted activation curve with a large enough effect in the signal ratio in the repeat runs, not every such curve was filed as active; the % refers to the signal ratio); settings: HRE-bla ME-180 cells, beta-lactamase ratio, 17 h; series mostly up to 76.8 µM
# In short: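 Compounds from the Tox21 10K library, dissolved in DMSO, are tested for induction of a hypoxia response element–controlled beta-lactamase reporter in ME-180 cells. Exposure lasts 17 hrs at 37C after a 5 hr settling period, followed by CCF4-AM FRET substrate.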
# [10] = qHTS RealTime-Glo MT Cell Viability Assay in HEK293 cells - 32 hour (AID 1224868); settings: RealTime-Glo luminescence; series mostly up to 76.8 µM; further: top concentration of the series differs between compounds; nearly all actives have a fitted effect of over 50% in size
# In short: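 Tox21 10K qHTS, HEK293, 600 cells/well, RealTime-Glo reagent co-dispensed with cells; 5 h preincubation, compound by pintool, 37 C, luminescence at 0–40 h.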
# [11] = A CellTox Green Cytotoxicity Assay to monitor cytotoxicity in HEK293 cells - 0 hour (AID 1224869); settings: CellTox Green fluorescence; series mostly up to 76.8 µM; further: nearly all actives have a fitted effect of over 50% in size; further: potency means the concentration at half of the fitted maximal effect
# In short: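 Cells (HEK293, 600/well) and dye reagent are dispensed together. After 5 h at 37 C, 23 nL compound is pinned in. Plates stay at 37 C for 40 h with fluorescence read at 0h, 8h, 16h, 24h, 32h and 40h.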
# [12] = qHTS RealTime-Glo MT Cell Viability Assay in HepG2 cells - 40 hour (AID 1224870); settings: RealTime-Glo luminescence; series mostly up to 76.8 µM; further: nearly all actives have a fitted effect of over 50% in size; further: potency means the concentration at half of the fitted maximal effect
# In short: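 HepG2 cells mixed with RealTime-Glo MT reagents (NanoLuc plus cell-permeant prosubstrate) were seeded at 600 cells/well, incubated 5 h at 37 C/5% CO2, then pinned with compounds in DMSO; nonlytic luminescence tracked viability during 40 h treatment.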
# [13] = target: Nuclear receptor subfamily 1 group I member 3 (Homo sapiens) (UniProt Q14994); experiment: qHTS assay to identify small molecule antagonists of the constitutive androstane receptor (CAR) signaling pathway (AID 1224838); settings: HepG2-CYP2B6-hCAR luciferase, CITCO-stimulated, 24 h; series mostly up to 92.4 µM;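 further: HepG2 cells stably expressing hCAR with CYP2B6 luciferase reporter stimulated by CITCO; nearly all actives have a fitted effect of over 40% in size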
# In short: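 Antagonist mode used CITCO at a final 50 nM to activate CAR in human hepatoma HepG2 cells carrying stable hCAR and a 2.2 kb CYP2B6 promoter-luciferase construct. Compounds were tested at 15 concentrations over 24 h, with luminescence as the end point.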
# [14] = target: Nuclear receptor subfamily 1 group I member 3 (Homo sapiens) (UniProt Q14994); experiment: qHTS assay to identify small molecule agonists of the constitutive androstane receptor (CAR) signaling pathway (AID 1224839); settings: HepG2 hCAR CYP2B6-luciferase, agonist mode, 24 h; series mostly up to 92.4 µM; further: nearly all actives have a fitted effect of over 15% in size
# In short: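 HepG2 cells stably co-transfected with hCAR and a CYP2B6-2.2kb luciferase reporter; compounds at 15 concentrations with 0.75 uM PK11195 present. After 24 hr at 37 C, luciferase read by ONE-Glo luminescence.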
# [15] = qHTS assay to identify small molecule agonists of the estrogen related receptor signaling pathway with the pleiotropic PPARgamma coactivator (PGC) from Tox21 10K library (AID 1224842); settings: PGC/ERR reporter cell line, luciferase ONE-Glo, 18 h; series mostly up to 92.4 µM; further: nearly all actives have a fitted effect of over 15% in size
# In short: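 PGC/ERR reporter cells (NTP line) were seeded 2,000 per well, rested 6 h at 37 C/5% CO2, then pin-dosed with compounds in DMSO for 18 h at 37 C; luciferase read by One-Glo luminescence after 30 min at room temperature.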
# [16] = qHTS assay to identify small molecule agonists of H2AX - cell viability counter screen (AID 1224847; calls by dose curve; further: top concentration of the series differs between compounds; nearly all actives have a fitted effect of over 30% in size); settings: CHO-K1 viability, CellTiter-Glo luminescence, 3 h; series mostly up to 154 µM
# In short: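 CHO-K1 cells plated overnight at 37C, then exposed 3 h at 37C to compounds at 15 concentrations (0.76% DMSO final). Viability by CellTiter-Glo luminescence after 30 min at room temperature.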
# [17] = qHTS assay to identify small molecule antagonists of the estrogen related receptor (ERR) signaling pathway from Tox21 library (AID 1224848); settings: ERR reporter cell line, luciferase antagonist mode, 18 h; series mostly up to 92.4 µM; further: nearly all actives have a fitted effect of over 50% in size
# In short: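 Tox21 10K compounds in DMSO tested for ERR pathway antagonism in NTP's ERR cell line; 18 h, 37 C exposure; ONE-Glo luminescence.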
# [18] = qHTS assay to identify small molecule agonists of the estrogen related receptor (ERR) signaling pathway from Tox21 library (AID 1224849; calls by dose curve; further: nearly all actives have a fitted effect of over 15% in size); settings: ERR reporter cell line, ONE-Glo luciferase, 18 h; at 92.4 µM (top of the series) unless noted
# In short: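 Cells carrying the ERR reporter were plated and allowed to settle for 6 h, exposed to library compounds for 18 h at 37 C, then lysed with ONE-Glo and luminescence measured.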
# [19] = qHTS RealTime-Glo MT Cell Viability Assay in HepG2 cells - 24 hour (AID 1224867); settings: RealTime-Glo luminescence; series mostly up to 76.8 µM; further: nearly all actives have a fitted effect of over 50% in size
# In short: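 Cells + NanoLuc/prosubstrate dispensed (600 cells/well) → 5 h at 37 C/5% CO2 → compounds in DMSO transferred → 40 h incubation at 37 C, luminescence read at 0, 8, 16, 24, 32, 40 h.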
# [20] = qHTS assay to identify small molecule antagonists of the estrogen related receptor signaling pathway with the pleiotropic PPARgamma coactivator (PGC) from Tox21 10K library (AID 1224841; call rule not given here); settings: PGC/ERR reporter cell line, ONE-Glo luciferase, 18 h; series mostly up to 92.4 µM
# In short: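 Steps: plate 2,000 PGC/ERR cells per well; incubate 6 h at 37 C with 5% CO2; transfer compounds from DMSO stocks by pin tool; incubate 18 h at 37 C; add One-Glo; measure luminescence 30 min later.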
# Luciferin 4-monooxygenase (Photinus pyralis), sequence (P08659 whole entry, looked up): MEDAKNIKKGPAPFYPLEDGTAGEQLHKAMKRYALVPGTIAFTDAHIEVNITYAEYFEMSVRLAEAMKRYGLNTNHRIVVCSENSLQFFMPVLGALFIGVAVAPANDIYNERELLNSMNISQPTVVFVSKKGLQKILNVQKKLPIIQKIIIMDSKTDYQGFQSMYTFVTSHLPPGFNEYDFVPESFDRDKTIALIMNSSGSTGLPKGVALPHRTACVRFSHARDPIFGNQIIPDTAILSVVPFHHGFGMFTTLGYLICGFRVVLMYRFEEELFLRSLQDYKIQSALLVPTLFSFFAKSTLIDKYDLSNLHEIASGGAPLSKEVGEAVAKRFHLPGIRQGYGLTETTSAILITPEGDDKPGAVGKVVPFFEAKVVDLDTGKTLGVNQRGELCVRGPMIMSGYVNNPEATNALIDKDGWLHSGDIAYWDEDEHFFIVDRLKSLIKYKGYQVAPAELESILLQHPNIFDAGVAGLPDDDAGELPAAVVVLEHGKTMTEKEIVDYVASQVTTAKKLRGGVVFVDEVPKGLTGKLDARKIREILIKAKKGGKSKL
# Nuclear receptor subfamily 1 group I member 3 (Homo sapiens), sequence (Q14994 whole entry, looked up): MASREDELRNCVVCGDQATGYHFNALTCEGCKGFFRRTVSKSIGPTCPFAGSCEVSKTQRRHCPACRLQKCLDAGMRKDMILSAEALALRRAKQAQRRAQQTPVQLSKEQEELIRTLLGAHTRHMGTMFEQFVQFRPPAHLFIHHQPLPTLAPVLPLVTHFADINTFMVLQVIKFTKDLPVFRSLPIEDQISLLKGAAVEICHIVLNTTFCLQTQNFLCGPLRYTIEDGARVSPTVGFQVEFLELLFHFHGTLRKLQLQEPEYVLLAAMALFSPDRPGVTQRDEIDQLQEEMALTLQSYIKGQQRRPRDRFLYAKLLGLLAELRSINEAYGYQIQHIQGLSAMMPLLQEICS
# Thyrotropin receptor (Homo sapiens), sequence (P16473 whole entry, looked up): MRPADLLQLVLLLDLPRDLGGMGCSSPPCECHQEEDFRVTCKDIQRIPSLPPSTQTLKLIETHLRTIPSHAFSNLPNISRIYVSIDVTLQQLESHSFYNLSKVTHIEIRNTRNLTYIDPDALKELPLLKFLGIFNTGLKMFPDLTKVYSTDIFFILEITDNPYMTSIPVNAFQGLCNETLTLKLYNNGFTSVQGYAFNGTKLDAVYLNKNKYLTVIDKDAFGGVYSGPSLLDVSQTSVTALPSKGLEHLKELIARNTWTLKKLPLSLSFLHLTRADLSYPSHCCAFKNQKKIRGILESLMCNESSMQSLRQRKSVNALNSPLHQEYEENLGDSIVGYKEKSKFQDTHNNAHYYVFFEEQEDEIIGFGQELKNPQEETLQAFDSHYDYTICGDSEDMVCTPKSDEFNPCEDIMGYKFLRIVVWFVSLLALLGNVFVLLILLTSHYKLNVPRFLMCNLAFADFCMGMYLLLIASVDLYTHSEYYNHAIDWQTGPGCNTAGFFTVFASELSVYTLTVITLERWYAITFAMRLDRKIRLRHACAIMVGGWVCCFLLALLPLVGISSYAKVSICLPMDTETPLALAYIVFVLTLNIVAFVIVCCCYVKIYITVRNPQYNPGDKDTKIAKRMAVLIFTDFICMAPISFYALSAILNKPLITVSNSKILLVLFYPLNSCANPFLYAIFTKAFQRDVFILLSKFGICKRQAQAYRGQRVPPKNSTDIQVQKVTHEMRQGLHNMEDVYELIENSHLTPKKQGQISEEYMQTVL
smiles,measurement,setting,value
N[C@@H](CS)C(=O)O,Potency,[1],inactive
same,Potency,[2],inactive
same,outcome,[3],inactive
same,outcome,[4],inactive
same,outcome,[5],inactive
same,outcome,[6],inactive
same,Potency,[7],inactive
same,outcome,[8],inactive
same,outcome,[9],inactive
same,Potency,[10],inactive
same,Potency,[11],inactive
same,Potency,[12],inactive
CCCC=O,Potency,[1],inactive
same,Potency,[2],inactive
same,outcome,[3],inactive
same,Potency,[13],inactive
same,Potency,[14],inactive
same,outcome,[5],inactive
same,Potency,[15],inactive
same,outcome,[6],inactive
same,Potency,[7],inactive
same,outcome,[8],inactive
same,outcome,[9],inactive
same,Potency,[16],inactive
same,Potency,[17],inactive
same,"activity change, positive = activation",[18],0.262%
same,outcome,[19],inactive
same,Potency,[10],inactive
same,Potency,[11],inactive
CC(C)COC(=O)C(C)C,Potency,[1],inactive
same,Potency,[2],inactive
same,outcome,[3],inactive
same,Potency,[13],inactive
same,Potency,[14],inactive
same,outcome,[5],inactive
same,Potency,[15],inactive
same,outcome,[6],inactive
same,Potency,[7],inactive
same,outcome,[9],inactive
same,Potency,[16],inactive
same,Potency,[17],inactive
same,"activity change, positive = activation",[18],8.11%
same,Potency,[10],inactive
same,Potency,[11],inactive
same,Potency,[12],inactive
C=C(C)C(=O)OCCCCCCCCCCCCCCCCCC,"viability change, negative = cytotoxic",[1],-0.607% [at 19 µM]
same,"activity change, negative = inhibition",[2],-0.803% [at 23.6 µM]
same,"viability change, negative = cytotoxic",[3],1.14% [at 19 µM]
same,"activity change, negative = cytotoxicity",[4],4.26% [at 19 µM]
same,"viability change, negative = cytotoxic",[5],1.61% [at 19 µM]
same,activation,[6],-1.44% [at 19 µM]
same,"activity change, negative = cytotoxicity",[7],5.2% [at 15.8 µM]
same,activation,[9],-0.144% [at 15.8 µM]
same,"activity change, negative = cytotoxicity",[19],4.54% [at 15.8 µM]
same,"activity change, negative = cytotoxic",[10],4.26% [at 15.8 µM]
same,cytotoxicity,[11],2.77% [at 15.8 µM]
same,"activity change, negative = cytotoxic",[12],13.1% [at 15.8 µM]
N#CCc1ccccc1[N+](=O)[O-],Potency,[1],inactive
same,Potency,[2],inactive
same,outcome,[3],inactive
same,Potency,[13],inactive
same,Potency,[14],inactive
same,outcome,[5],inactive
same,outcome,[6],inactive
same,Potency,[7],inactive
same,outcome,[8],inactive
same,outcome,[9],inactive
same,Potency,[16],inactive
same,outcome,[19],inactive
same,Potency,[10],inactive
same,Potency,[11],inactive
same,Potency,[12],inactive
Nc1ccn(C2CO[C@H](CO)O2)c(=O)n1 (stereo partly specified),Potency,[1],inactive
same,Potency,[2],inactive
same,outcome,[3],inactive
same,outcome,[4],inactive
same,Potency,[20],inactive
same,Potency,[15],inactive
same,outcome,[6],inactive
same,Potency,[7],inactive
same,outcome,[8],inactive
same,outcome,[9],inactive
same,Potency,[16],inactive
same,Potency,[17],inactive
same,"activity change, positive = activation",[18],0.852% [at 42.5 µM]
same,outcome,[19],inactive
same,Potency,[10],inactive
same,Potency,[11],16.9 µM (active)
same,Potency,[12],inactive
C[N+](C)(C)CC[N+]1(C)Cc2c(Cl)c(Cl)c(Cl)c(Cl)c2C1,Potency,[1],inactive
same,Potency,[2],inactive
same,outcome,[3],inactive
same,outcome,[4],inactive
same,outcome,[5],inactive
same,outcome,[6],inactive
same,Potency,[7],inactive
same,outcome,[8],inactive
same,Potency,[16],inactive
same,Potency,[10],inactive
same,Potency,[11],inactive
same,Potency,[12],23.9 µM (active)
